Source: PubChem BioAssay
Activity calls are given as the source filed them.

Key:
[1] = optical density shifts of acrAB sulA E. coli – strain DRC41, OD650, 48 h, E. coli filamentation inducer project, primary screen (AID 1152); details: higher = more signal, called active from +8 up or from −8 down;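 also: E. coli MC1000 strain DRC41 lacking acrAB efflux pump and sulA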
[2] = probe aLefty1 binding on compound microarray – biochemical, small-molecule microarray, 635/667 nm fluorescence, primary screen (AID 1153); details: higher = more signal;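 also: score merges spot fluorescence with signal-to-noise ratio from the scanned slide images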
[3] = plasmodial surface anion channel blockers, osmotic lysis – cell-based, P. falciparum Indochina, OD700, 1 h, primary screen (AID 1154); details: P. falciparum Indochina infected RBC osmotic lysis, higher = more signal, called active from +8 up or from −8 down
[4] = plasmodial surface anion channel blockers, osmotic lysis – cell-based, P. falciparum Indochina, OD700, 2 h, primary screen (AID 1155);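 also: lysis reports solute entry through the parasite surface anion channel PSAC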; details: P. falciparum Indochina infected erythrocytes, higher = more signal, called active from +8 up or from −8 down
[5] = changes in parasitized red cell lysis, either direction – P. falciparum Indochina, OD700, 3 h, PSAC antagonist project, primary screen (AID 1156); details: P. falciparum-infected erythrocytes, osmotic lysis, higher = more signal, called active from +8 up or from −8 down
[6] = plasmodial surface anion channel blockers, osmotic lysis – cell-based, P. falciparum Indochina, OD700, 18 h, primary screen (AID 1157); details: P. falciparum Indochina infected erythrocytes, osmotic lysis OD700, 18 h; higher = more signal, called active from +8 up or from −8 down
[7] = S6 kinase pathway phospho-S6 level changes – cell-based, A549, cytoblot, luminescence, serum-stimulated, primary screen (AID 1158); details: 5 h, higher = more signal;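 also: serum-stimulated A549 lung adenocarcinoma cells; signal is phosphorylated S6 detected by cytoblot immunostaining with HRP secondary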
[8] = molecular target: NADPH oxidase 2 (Homo sapiens) (UniProt P04839); assay: compounds shifting NOX2 Amplex Red fluorescence – cell-based, HEK293-NOX2, PMA-stimulated, NOX inhibitor project, primary screen (AID 1159); details: 45 min, higher = more signal, called active from +8 up or from −8 down; also: test concentration not given here
Chain of NADPH oxidase 2 (Homo sapiens) (P04839 whole entry, looked up): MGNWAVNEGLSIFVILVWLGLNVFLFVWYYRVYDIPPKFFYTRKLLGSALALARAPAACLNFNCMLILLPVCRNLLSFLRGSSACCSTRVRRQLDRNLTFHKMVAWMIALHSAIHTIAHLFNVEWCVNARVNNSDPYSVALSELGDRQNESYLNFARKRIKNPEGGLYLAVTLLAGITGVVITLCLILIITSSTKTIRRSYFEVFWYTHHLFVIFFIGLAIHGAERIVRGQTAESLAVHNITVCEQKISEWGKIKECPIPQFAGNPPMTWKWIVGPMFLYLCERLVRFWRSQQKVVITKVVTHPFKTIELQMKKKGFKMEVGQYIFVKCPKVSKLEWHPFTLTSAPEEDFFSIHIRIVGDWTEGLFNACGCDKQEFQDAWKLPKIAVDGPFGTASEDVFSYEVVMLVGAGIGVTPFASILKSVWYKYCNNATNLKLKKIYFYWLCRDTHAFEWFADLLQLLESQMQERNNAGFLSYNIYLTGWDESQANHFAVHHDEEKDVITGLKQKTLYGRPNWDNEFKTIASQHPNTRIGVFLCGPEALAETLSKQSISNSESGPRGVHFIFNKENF

[9] = molecular target: NADPH oxidase 4 (Homo sapiens) (UniProt Q9NPH5); assay: compounds shifting NOX4 Amplex Red fluorescence – cell-based, HEK293-NOX4, tetracycline-induced, NOX inhibitor project, primary screen (AID 1160); details: HEK293-NOX4, Amplex Red H2O2 fluorescence, 45 min; higher = more signal, called active from +8 up or from −8 down
Chain of NADPH oxidase 4 (Homo sapiens) (Q9NPH5 whole entry, looked up): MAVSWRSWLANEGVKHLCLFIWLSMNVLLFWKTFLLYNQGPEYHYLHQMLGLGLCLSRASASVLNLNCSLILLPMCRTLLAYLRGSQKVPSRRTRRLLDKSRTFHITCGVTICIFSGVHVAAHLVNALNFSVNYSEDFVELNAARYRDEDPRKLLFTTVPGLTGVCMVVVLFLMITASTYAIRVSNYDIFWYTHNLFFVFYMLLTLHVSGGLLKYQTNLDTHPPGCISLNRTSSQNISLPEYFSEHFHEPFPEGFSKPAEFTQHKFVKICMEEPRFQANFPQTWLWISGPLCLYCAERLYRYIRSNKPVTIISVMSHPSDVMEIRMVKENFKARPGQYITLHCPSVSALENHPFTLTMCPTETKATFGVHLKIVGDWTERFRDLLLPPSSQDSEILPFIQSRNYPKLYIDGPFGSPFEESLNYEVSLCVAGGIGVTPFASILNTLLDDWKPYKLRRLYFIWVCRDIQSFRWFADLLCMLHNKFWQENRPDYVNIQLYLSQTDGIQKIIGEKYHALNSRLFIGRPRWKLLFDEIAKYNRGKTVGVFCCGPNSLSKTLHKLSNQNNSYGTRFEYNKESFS

[10] = molecular target: NADPH oxidase 5 (Homo sapiens) (UniProt Q96PH1); assay: compounds shifting NOX5 Amplex Red fluorescence – cell-based, HEK293-NOX5, NOX inhibitor project, primary screen (AID 1161); details: HEK293-NOX5, ionomycin, 45 min, higher = more signal
Chain of NADPH oxidase 5 (Homo sapiens) (Q96PH1 whole entry, looked up): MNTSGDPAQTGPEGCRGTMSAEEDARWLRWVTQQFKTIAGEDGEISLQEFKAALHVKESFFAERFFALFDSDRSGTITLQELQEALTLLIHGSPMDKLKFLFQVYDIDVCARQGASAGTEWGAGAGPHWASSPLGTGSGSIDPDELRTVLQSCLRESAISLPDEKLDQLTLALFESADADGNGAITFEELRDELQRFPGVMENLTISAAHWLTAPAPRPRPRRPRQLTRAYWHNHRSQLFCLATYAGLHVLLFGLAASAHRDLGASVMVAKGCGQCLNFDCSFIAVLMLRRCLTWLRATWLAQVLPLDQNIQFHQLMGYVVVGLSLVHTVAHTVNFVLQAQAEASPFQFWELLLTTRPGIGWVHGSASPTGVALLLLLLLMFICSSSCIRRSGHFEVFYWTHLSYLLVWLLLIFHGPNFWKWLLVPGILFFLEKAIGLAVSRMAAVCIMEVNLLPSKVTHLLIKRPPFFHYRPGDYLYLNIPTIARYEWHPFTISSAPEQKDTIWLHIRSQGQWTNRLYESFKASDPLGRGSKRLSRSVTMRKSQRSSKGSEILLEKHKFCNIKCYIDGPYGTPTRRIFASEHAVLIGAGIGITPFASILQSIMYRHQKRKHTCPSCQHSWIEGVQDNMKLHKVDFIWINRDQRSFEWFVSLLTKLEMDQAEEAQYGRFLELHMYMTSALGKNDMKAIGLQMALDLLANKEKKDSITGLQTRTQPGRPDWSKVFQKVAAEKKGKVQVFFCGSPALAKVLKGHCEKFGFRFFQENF

With `O=C1O[C@@H](c2ccccc2)[C@@H](c2ccccc2)N2[C@@H](c3ccc(O)cc3)[C@]3(C(=O)Nc4ccc(C#CCCO)cc43)[C@@H](C(=O)N3CCN(c4ncccn4)CC3)[C@H]12` the z-score [1] was 1.81 (inactive), the composite z-score [2] was 0.348 and the z-score [3] was 1.97 (inactive). For the same molecule, the z-score [4] was 1.01 (inactive), the z-score [5] was -0.834 (inactive) and the z-score [6] was 0.516 (inactive). For the same molecule, the z-score [7] was -0.138, the z-score [8] was 0.941 (inactive) and the z-score [9] was -0.341 (inactive). The z-score [10] was 0.594.

In the case of `COC(=O)[C@@]1(Cc2ccc(OC)cc2)[C@H]2c3cc(C(=O)N4CCCC4)n(CCc4c[nH]c5ccc(OC)cc45)c3C[C@H]2CN1C(=O)c1ccccc1`, the z-score [1] is reported as -1.61 (inactive), the composite z-score [2] is reported as 0.894 and the z-score [3] is reported as 4.25 (inactive). For the same molecule, the z-score [4] was 0.71 (inactive), the z-score [5] was 1.42 (inactive) and the z-score [6] was 1.57 (inactive). The z-score [7] was 0.0592, the z-score [8] was 0.547 (inactive) and the z-score [9] was 1.14 (inactive). It also gave a z-score [10] of 1.38.

For `C=CC[C@]1(C(=O)N2CCOCC2)COC(c2ccc(OCCCO)cc2)=N1`, the z-score [1] was 0.323 (inactive), the composite z-score [2] was 0.43 and the z-score [3] was 5.33 (inactive). For the same molecule, the z-score [4] was 0.2 (inactive), the z-score [5] was 0.638 (inactive) and the z-score [6] was 0.301 (inactive). The z-score [7] was 0.0334, the z-score [8] was -2.25 (inactive) and the z-score [9] was -0.335 (inactive). For the same molecule, the z-score [10] was -0.859.

In the case of `COCC(=C=CC[C@H](O)c1ccccc1OCCO)C[C@H](O)c1ccccn1`, the z-score [1] is reported as 0.769 (inactive), the composite z-score [2] is reported as -0.224 and the z-score [3] is reported as 3.61 (inactive). The z-score [4] was 1.12 (inactive), the z-score [5] was 1.74 (inactive) and the z-score [6] was 0.382 (inactive). The z-score [7] was 0.658, the z-score [8] was 0.251 (inactive) and the z-score [9] was -0.831 (inactive). It also gave a z-score [10] of -0.926.

With `C[N+](C)(C)CCCC[C@@H]1NC(=O)[C@@H]2C[C@H](C(=O)NCCCCCCN)[C@H](c3cccc(OCCO)c3)N2C1=O` the z-score [1] was 0.0598 (inactive), the composite z-score [2] was 2.07 and the z-score [3] was 2.07 (inactive). For the same molecule, the z-score [4] was 0.679 (inactive), the z-score [5] was 0.837 (inactive) and the z-score [6] was 0.229 (inactive). The z-score [7] was 0.38, the z-score [8] was 0.827 (inactive) and the z-score [9] was 0.0305 (inactive). For the same molecule, the z-score [10] was 0.559.

For `Cc1ccc(S[C@]2(C(=O)NCC(F)(F)F)CC(=O)N(Cc3cc(C(F)(F)F)cc(C(F)(F)F)c3)[C@@H]2c2ccc(CO)cc2I)cc1`, the z-score [1] was 0.168 (inactive), the composite z-score [2] was -0.563 and the z-score [3] was 1.71 (inactive). For the same molecule, the z-score [4] was -0.0111 (inactive), the z-score [5] was 1.12 (inactive) and the z-score [6] was 0.449 (inactive). For the same molecule, the z-score [7] was 0.837, the z-score [8] was 1.63 (inactive) and the z-score [9] was -2.46 (inactive). It also gave a z-score [10] of -1.28.

In the case of `CCCCC=C[C@@H](NC(=O)OCc1ccccc1Cl)c1ccccc1`, the z-score [1] is reported as -2.07 (inactive), the composite z-score [2] is reported as 2.4 and the z-score [3] is reported as 0.278 (inactive). For the same molecule, the z-score [4] was 0.894 (inactive), the z-score [5] was 0.806 (inactive) and the z-score [6] was 0.887 (inactive). For the same molecule, the z-score [7] was -0.0327, the z-score [8] was 0.027 (inactive) and the z-score [9] was -0.52 (inactive). The z-score [10] was 1.24.

With `O=C(C1N=C(c2ccc(OCCCO)cc2)N(c2ccccc2)O1)N1CCCCC1` (stereo not given) the z-score [1] was 0.666 (inactive), the composite z-score [2] was 0.0338 and the z-score [3] was 13.2 (active). For the same molecule, the z-score [4] was 1.66 (inactive), the z-score [5] was 0.374 (inactive) and the z-score [6] was 0.423 (inactive). For the same molecule, the z-score [7] was -0.0704, the z-score [8] was 1.12 (inactive) and the z-score [9] was 0.209 (inactive). For the same molecule, the z-score [10] was -0.404.

For `[N-]=[N+]=Nc1ccccc1[C@H]1OC(c2ccc(OCCCO)cc2)=N[C@@]1(Cc1ccccc1)C(=O)NCCN1CCOCC1`, the z-score [1] was 0.378 (inactive), the composite z-score [2] was 0.31 and the z-score [3] was 33.5 (active). For the same molecule, the z-score [4] was 30.9 (active), the z-score [5] was 2.73 (inactive) and the z-score [6] was 8.84 (active). The z-score [7] was 0.138, the z-score [8] was -1 (inactive) and the z-score [9] was 0.585 (inactive). It also gave a z-score [10] of 1.57.

In the case of `O=C(NCCN1CCOCC1)[C@@H]1c2ccccc2C(=O)N(C2Cc3ccccc3C2)[C@H]1c1ccc(CO)cc1`, the z-score [1] is reported as 2.03 (inactive), the composite z-score [2] is reported as -0.0292 and the z-score [3] is reported as 3.11 (inactive). For the same molecule, the z-score [4] was -0.0966 (inactive), the z-score [5] was -0.056 (inactive) and the z-score [6] was 0.0832 (inactive). For the same molecule, the z-score [7] was 1.31, the z-score [8] was 0.182 (inactive) and the z-score [9] was 0.855 (inactive). It also gave a z-score [10] of -0.0278.

For `CCCC1(C(=O)OC)C=C2C(=C(C)C(=O)C2C)CN1` (stereo not given), the z-score [1] was -1.8 (inactive), the composite z-score [2] was 0.193 and the z-score [3] was -0.0775 (inactive). For the same molecule, the z-score [4] was -0.0273 (inactive), the z-score [5] was -0.0148 (inactive) and the z-score [6] was 0.274 (inactive). For the same molecule, the z-score [7] was -0.386, the z-score [8] was 0.43 (inactive) and the z-score [9] was -1.28 (inactive). It also gave a z-score [10] of -2.88.
